The values that follow come from PubChem BioAssay (NCI).

Molecules are shown by their SMILES. Compounds without any hit were thinned out: in the full panel of roughly 83,000, 20% have a hit.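 Interpretation: 100, growth as untreated; towards 0, rising growth inhibition; 0, no net growth; 0 to -100, cell death. Compounds scoring below 10 were considered active.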 A number with no mark means an inactive call. Activity calls are given as the source filed them.

In the assay the test system is A549/ATCC NSCLC. Kind of assay: NCI-60 one-dose screen, 48 h (100 = growth as untreated, 0 = no growth, -100 = all killed). The conditions noted are these: 10 µM unless noted. On the procedure: Growth inhibition of the A549/ATCC human Non-Small Cell Lung tumor cell line is measured as a screen for anti-cancer activity. Cells are grown in 96 well plates and exposed to the test compound for 48 hours. Compounds are tested at a single concentration, which is 10^-5 M for most compounds. The reported endpoint is percent growth (GI% or GIPRCNT), where numbers from 0 - 100% represent growth inhibition, and numbers from -100% - 0 represent cell death. For example, a value of 40 represents 60% growth inhibition. A value of 0 means no net growth occurred over the course of the experiment. A value of -40 indicates 40% of cells at the beginning of the experiment died by the end of the experiment. A value of -100 means all cells are dead at the end of the experiment.
NCI-60 Human Tumor Cell Lines Screen was performed using the standard one-dose NCI protocol, which is described in more detail at https://dtp.cancer.gov/discovery_development/nci-60/default.htm.
Compounds with GIPRCNT values below 10 were considered active. Activity score was based on GIPRCNT using the following formula: […]
Score is 0 for GIPRCNT values of 100 or above, 50 for GIPRCNT values of 0, and 100 for GIPRCNT values of -100.
For the compound `CCN1CCN(C(=O)[C@]23CC[C@@H](C)[C@H](C)[C@@H]2C2=CC[C@@H]4[C@@]5(C)C/C(=C/c6cccnc6)C(=O)C(C)(C)[C@@H]5CC[C@@]4(C)[C@]2(C)CC3)CC1`, the growth was 32%. As for `Cc1ncc(C(=O)Nc2ccc(CN3CCN(C)CC3)c(C(F)(F)F)c2)cc1C#Cc1cnc(N)c2ncccc12`, the figure is 21.2%; as for `COc1ccc(C(=O)c2cc3c(N)c(C(=O)Nc4ccccc4)sc3nc2C)cc1`, 31.1%; as for `C[C@]1(O)CC(=O)[C@]2(O)C3=C(C=C[C@]2(O)C1)C(=O)c1c(O)cccc1C3=O`, 103%. Consider `CCOc1c(OC)cc2c(c1O)C(=O)N[C@@H]1[C@@H](O)[C@@H](O)[C@H](O)C[C@@H]21`, for which the growth was 94.7%.

As for `Fc1ccc(Cn2cc(CSc3nc4ccccc4o3)nn2)cc1`, the growth is 103%. With `Cc1ccc(-c2nc(-c3cn(C)c4ncccc34)cs2)cc1`, the growth is 7.36% [100 µM] (active). As for `CC1(C)CC2=C3C=C[C@@H]4[C@@]5(C)CCC(=O)C(C)(C)[C@@H]5CC[C@@]4(C)[C@]3(C)CC[C@@]2(C(=O)O)C[C@H]1O`, the figure is 26.3%. With `CC(C)(C)n1cc(-c2ccnc(NCCCNS(=O)(=O)c3ccc(C(F)(F)F)cc3)c2)c(-c2cccc(F)c2)n1`, the growth is 64.1%.

With `O=C(N/N=C\c1ccccc1S(=O)(=O)O)N/N=C/c1ccccc1S(=O)(=O)O`, the growth is 97.9%.

Take `CC1(C)CC[C@]2(CO)CC[C@]3(C)[C@H](CC[C@@H]4[C@@]5(C)CCCNC(C)(C)[C@@H]5CC[C@]43C)[C@H]2[C@H]1O`: the growth was 73%. As for `COC(=O)/C=C1/SC(=Nc2ccc([N+](=O)[O-])cc2)N(CCc2c[nH]c3ccc(O)cc23)C1=O`, the growth was 69.3%. As for `O=S(=O)(NCCNc1nccc(-c2c(-c3ccc(F)c(O)c3)nc3sccn23)n1)c1ccc(F)cc1`, the figure is 26.9%; as for `COc1ccccc1N(C(C)=O)C1=C(Cl)C(=O)c2ccccc2C1=O`, 8.36% (active). As for `COc1cccc(CCNc2ncnc3c2ncn3Cc2nnc3c4ccccc4c(Cl)nn23)c1`, the figure is 77.8%. On to `O=C(Nc1ncccc1OCc1ccccc1)NC1CCCCCC1`, for which the growth is 97.8%. On to `Cc1ccc(C(=O)c2ccc(CC(=O)NN3C(=O)c4ccccc4C3=O)n2C)cc1`, for which the growth was 101%. Then `O=C(NC(Cc1nnc2n(Cc3ccccc3)c(=O)c3c4c(sc3n12)CCCC4)c1ccccc1)c1ccccc1` (stereo not given), with 90.4%; and `CNC(=O)c1cc(Oc2cccc3nc(NC(=O)Nc4cc(C(F)(F)F)ccc4Cl)ccc23)ccn1`, with 90%.

As to `COc1ccc(-c2n[nH]c(=O)c3nc(NC(=S)Nc4ccc(Oc5ccccc5)cc4)sc23)cc1`, the growth was 86.7%.

`Cc1ccc(-c2nc3nc(-c4ccccc4)nc(N4CCCN(S(C)(=O)=O)CC4)c3o2)cc1`: the growth is 38.8%.

With `CC(=O)O[C@H]1C[C@@H]2C(C)(C)C(=O)CC[C@@]2(C)c2ccc(C(C)C)cc21`, the growth is 107%. Then `NC(N)=NS(=O)(=O)c1ccc(NC2=C(I)C(=O)c3ncccc3C2=O)cc1`, with 106%; and `CCc1ccc(CCC(=O)Nc2ncc(Cc3cc(Cl)ccc3Cl)s2)o1`, with 22.5%. Take `COc1ccc(Cn2cc(C(=O)N=Nc3c(O)[nH]c4c(C)cccc34)nn2)cc1`: the growth was 85.3%. As for `Cc1ccc(-c2nc(N3CCNCC3)c3oc(-c4ccc(C)cc4)nc3n2)cc1`, the figure is -83.3% (active); as for `CCNC(=O)Oc1ccc(/C(=C(/C)Cc2ccc(OC)cc2)c2ccc(OCCN3CCCCC3)cc2)cc1`, 62%. As for `Cc1ccc(/C=C(\C#N)n2nnc3cc(F)c(F)cc32)cc1`, the figure is 10.1%; as for `C=C(CNCCO)[C@@H]1CC[C@]2(CO)CC[C@]3(C)[C@H](CC[C@@H]4[C@@]5(C)CCC(N)C(C)(C)[C@@H]5CC[C@]43C)[C@@H]12` (stereo not given in full), 36.2%; as for `N#Cc1c(Nc2ccc(N3CCOCC3)cc2)nc(SCC(=O)c2ccc(Br)cc2)nc1-c1ccccc1`, 97.3%.

As to `Cc1ccc(CNc2ccc3nc(CCC(C)C)[nH]c3c2)cc1`, the growth was 97.6%. Then `Cc1cc2c(cc1C)N(C(=O)CCl)CC(=O)N2`, with 88.1%; and `CC(C)(C)n1cc(-c2ccnc(NCCNS(=O)(=O)c3ccc(O)cc3)c2)c(-c2cccc(O)c2)n1`, with 97.3%. Consider `C=C1C(=O)O[C@H]2[C@H]1CC/C(COC(=O)NCc1ccc(Cn3c(=O)sn(-c4ccc(C#N)cc4)c3=O)cc1)=C\CC[C@@]1(C)O[C@@H]21`, for which the growth was 96.7%. As for `CCSc1oc(C)nc1[P+](c1ccccc1)(c1ccccc1)c1ccccc1`, the growth was 23.2%. `CC1CCN(C(=O)CCCl)c2ccccc21` (stereo not given): the growth was 96.6%. As for `CN1CCN(c2ccc3nc4c(nc3c2C(F)(F)F)C(=O)c2ncccc2C4=O)CC1`, the figure is -36.2% (active). As for `CSC1=Nc2c(c(C)c(-c3ccccc3)n2CCCC(=O)O)C2=NC(=O)C[C@H](C)N12`, the figure is 101%; as for `COc1cccc(-c2cc(-c3cccc(Cl)c3)c(C#N)c(=O)[nH]2)c1`, 70.9%.

With `CCOc1ccc(-n2nc(C(=O)NCc3ccccc3OC)nc2-c2cc(OC)c(OC)c(OC)c2)cc1`, the growth is 34.5%.
